Here are results for 15 compounds from PubChem BioAssay.

The target of test [1] is Cell division control protein 42 homolog (Homo sapiens) (UniProt P60953). Description: inhibition of fluorescent GTP binding to constitutively active Cdc42 – biochemical, multiplex bead flow cytometry, Bodipy-FL-GTP, dose response (AID 1333). (In general: In flow cytometry, cells or beads pass a laser one at a time.)
Test [2] shares this target. Description: inhibition of fluorescent GTP binding to wildtype Cdc42 – biochemical, multiplex bead flow cytometry, Bodipy-FL-GTP, dose response (AID 1334;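 active means fitted half-maximal concentration within the tested range, moderate curve steepness, significant signal drop, and little compound fluorescence or bead-linkage interference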). Conditions: bead-based flow cytometry, Bodipy-FL-GTP binding to GST-Cdc42; at 100 µM (top of the series) unless noted.
Test [3] has as its target GTPase HRas (Homo sapiens) (UniProt P01112). Description: Ras wt fluorescent GTP loading blockade – biochemical, wildtype, multiplex bead flow cytometry, dose response (AID 1335;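 active means fitted half-maximal concentration within 10 nM to 100 µM, steepness 0.5 to 2, significant signal drop, low assay interference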). Conditions: bead-based flow cytometry, Bodipy-GTP binding to GST-Ras; at 100 µM (top of the series) unless noted.
In test [4] the test system is Ras-related protein Rab-7a (dog), GTP binding. Description: blockers of fluorescent GTP binding to Rab7 – biochemical, wildtype, multiplex bead flow cytometry, dose response (AID 1336; call rule not given here).
For test [5], the target named is Ras-related C3 botulinum toxin substrate 1 (Homo sapiens) (UniProt P63000). In words: inhibition of wildtype Rac1 nucleotide loading – biochemical, multiplex bead flow cytometry, dose response (AID 1340;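 active means dose curve with midpoint inside tested range, moderate steepness, plateau gap beyond fit error, low compound glow and bead-link interference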). Particulars: GST-Rac1 beads, Bodipy-FL-GTP binding; at 100 µM (top of the series) unless noted.
Test [6] addresses GTPase HRas (Homo sapiens) (UniProt P01112). In words: blockade of GTP loading onto mutant Ras – biochemical, activated mutant, multiplex bead flow cytometry, dose response (AID 1341;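 active means dose-response curve with midpoint inside the tested range, moderate steepness, significant amplitude and little compound fluorescence or bead-attachment interference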;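 further: GST-tagged constitutively activated Ras mutant immobilized on beads and multiplexed with other GTPases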).

For part of these data: Potency and affinity values are given separately. Calls of active or inactive are those of the source.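 How the source made its calls, unless noted: active means fitted half-maximal concentration within the tested dose range, moderate curve steepness, a statistically real signal drop, and little compound fluorescence or tag-binding interference; inactive means the rest.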

GTPase HRas (Homo sapiens), sequence (P01112 whole entry, looked up): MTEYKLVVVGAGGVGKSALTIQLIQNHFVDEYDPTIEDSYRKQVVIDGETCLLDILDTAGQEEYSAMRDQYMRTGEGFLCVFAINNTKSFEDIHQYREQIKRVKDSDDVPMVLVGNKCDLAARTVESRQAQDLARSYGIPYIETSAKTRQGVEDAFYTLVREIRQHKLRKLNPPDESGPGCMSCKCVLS
Cell division control protein 42 homolog (Homo sapiens), sequence (P60953 whole entry, looked up): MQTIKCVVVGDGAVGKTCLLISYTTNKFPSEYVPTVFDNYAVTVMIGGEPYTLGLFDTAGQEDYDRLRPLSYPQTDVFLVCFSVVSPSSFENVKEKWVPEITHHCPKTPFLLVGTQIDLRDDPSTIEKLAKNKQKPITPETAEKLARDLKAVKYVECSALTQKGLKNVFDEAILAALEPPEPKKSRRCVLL

Turning to `O=C(CSc1ccc2nnc(-c3ccccn3)n2n1)Nc1nccs1`, the result in test [1], in test [4] and in test [6] was inactive. The compound further showed a fluorescence, percent of control (lower = inhibition) in test [2] of 28.8%. The GTP binding, percent of control in test [3] was 61.7%. Further, in test [5], the GTP binding signal, raw median fluorescence (lower = inhibition) (MCF (arbitrary fluorescence units)) came out at 124.
In the case of `CC(=O)Oc1cccc(C#CC(=O)c2ccc([N+](=O)[O-])cc2)c1`, the compound was called inactive in test [1], in test [4] and in test [6]. Further, in test [2], the fluorescence, percent of control (lower = inhibition) worked out at 35.4%. The compound also gave a GTP binding, percent of control in test [3] of 173%. For the same compound, the GTP binding signal, raw median fluorescence (lower = inhibition) (MCF (arbitrary fluorescence units)) in test [5] turned out to be 95.5.
Regarding `Cc1sc2nc3c4ccccc4c(NCc4ccco4)nn3c(=O)c2c1C`, the outcome in test [1], in test [4] and in test [6] was inactive. The fluorescence, percent of control (lower = inhibition) in test [2] came to 94%. This compound gave a GTP binding, percent of control in test [3] of 104%. In addition, the GTP binding signal, raw median fluorescence (lower = inhibition) (MCF (arbitrary fluorescence units)) in test [5] amounted to 123.
For the compound `Fc1cccc(Nc2ncnc3[nH]ncc23)c1`, the compound was classed as inactive in test [1], in test [4] and in test [6]. In test [2], this compound showed a fluorescence, percent of control (lower = inhibition) of 30.9%. The compound also showed a GTP binding, percent of control in test [3] of 72.3%. In test [5], this compound yielded a GTP binding signal, raw median fluorescence (lower = inhibition) (MCF (arbitrary fluorescence units)) of 177.
On to `COC(=O)c1c(N2C(=O)[C@H]3[C@@H](C2=O)[C@]2(C(=O)Nc4c(C)cc(C)cc42)N2CCC[C@@H]32)sc(C)c1C`, for which the call in test [1], in test [4] and in test [6] was inactive. Besides, the fluorescence, percent of control (lower = inhibition) in test [2] came to 45.1%. In test [3], this compound yielded a GTP binding, percent of control of 97.2%. In test [5], the GTP binding signal, raw median fluorescence (lower = inhibition) (MCF (arbitrary fluorescence units)) stood at 238.
Regarding `COc1ccc(/C=C2\N=C(SC)SC2=O)cc1OC`, the outcome in test [1], in test [4] and in test [6] was inactive. The same compound came in with a fluorescence, percent of control (lower = inhibition) in test [2] of 86.4%. Besides, the GTP binding, percent of control in test [3] came to 150%. In addition, the GTP binding signal, raw median fluorescence (lower = inhibition) (MCF (arbitrary fluorescence units)) in test [5] turned out to be 186.
Regarding `O=C(O)c1ccccc1NCc1c(Cl)cccc1Cl`, the result in test [1], in test [4] and in test [6] was inactive. The same compound registered a fluorescence, percent of control (lower = inhibition) in test [2] of 59.4%. Moreover, the GTP binding, percent of control in test [3] was found to be 87.4%. In test [5], this compound came in with a GTP binding signal, raw median fluorescence (lower = inhibition) (MCF (arbitrary fluorescence units)) of 30.2.
Turning to `Cc1ccc2cc3cc(C(=O)N4CCN(Cc5ccccc5)CC4)sc3nc2c1`, the call in test [1], in test [4] and in test [6] was inactive. The compound also returned a fluorescence, percent of control (lower = inhibition) in test [2] of 87.8%. Further, the GTP binding, percent of control in test [3] was determined as 156%. The same compound came in with a GTP binding signal, raw median fluorescence (lower = inhibition) (MCF (arbitrary fluorescence units)) in test [5] of 188.
On to `Cc1ccccc1NC(=O)c1ccc(NC(=O)C2CC(=O)OC23CCCCC3)cc1` (stereo not given), for which the call in test [1], in test [4] and in test [6] was inactive. The compound also came in with a fluorescence, percent of control (lower = inhibition) in test [2] of 32.9%. Further, in test [3], the GTP binding, percent of control came to 76.1%. Also, the GTP binding signal, raw median fluorescence (lower = inhibition) (MCF (arbitrary fluorescence units)) in test [5] worked out at 195.
With `COc1ccc2c(C)cc3nncn3c2c1`, the result in test [1], in test [4] and in test [6] was inactive. The compound further came in with a fluorescence, percent of control (lower = inhibition) in test [2] of 51.4%. In addition, in test [3], the GTP binding, percent of control was 92.8%. The same compound displayed a GTP binding signal, raw median fluorescence (lower = inhibition) (MCF (arbitrary fluorescence units)) in test [5] of 202.
For the compound `CCCn1cc(CN2CCCC(CNC(=O)c3ccc(F)cc3)C2)c(C)n1` (stereo not given), the compound was called inactive in test [1], in test [4] and in test [6]. The fluorescence, percent of control (lower = inhibition) in test [2] was 37.6%. The compound further returned a GTP binding, percent of control in test [3] of 85.7%. The GTP binding signal, raw median fluorescence (lower = inhibition) (MCF (arbitrary fluorescence units)) in test [5] stood at 247.
As to `Cc1ccc(-n2c(=O)[nH]c3c(oc4ccccc43)c2=O)cc1`, the compound was called inactive in test [1], in test [4] and in test [6]. The compound further had a fluorescence, percent of control (lower = inhibition) in test [2] of 34.8%. Further, in test [3], the GTP binding, percent of control was 78.7%. This compound also returned a GTP binding signal, raw median fluorescence (lower = inhibition) (MCF (arbitrary fluorescence units)) in test [5] of 332.
For the compound `CCOc1ccc(-n2c(C)nc3cc(C(=O)NCc4ccc5c(c4)OCO5)ccc32)cc1`, the compound was called inactive in test [1], in test [4] and in test [6]. Further, the fluorescence, percent of control (lower = inhibition) in test [2] came out at 41.7%. Further, the GTP binding, percent of control in test [3] came to 62.5%. The same compound displayed a GTP binding signal, raw median fluorescence (lower = inhibition) (MCF (arbitrary fluorescence units)) in test [5] of 163.
Regarding `Cc1csc(NC(=O)c2cc(=O)[nH]c3ccc(S(=O)(=O)N4CCOCC4)cc23)n1`, the result in test [1], in test [4] and in test [6] was inactive. The fluorescence, percent of control (lower = inhibition) in test [2] came to 31.8%. Besides, in test [3], the GTP binding, percent of control came out at 74.5%. In test [5], this compound showed a GTP binding signal, raw median fluorescence (lower = inhibition) (MCF (arbitrary fluorescence units)) of 190.
With `CCN1C(=O)/C(=C/C=C2/Sc3ccc4ccccc4c3N2CCO)SC1=S`, the compound was called inactive in test [1], in test [4] and in test [6]. The same compound returned a fluorescence, percent of control (lower = inhibition) in test [2] of 27.6%. In test [3], this compound showed a GTP binding, percent of control of 59.2%. Besides, in test [5], the GTP binding signal, raw median fluorescence (lower = inhibition) (MCF (arbitrary fluorescence units)) is 179.
